Results reported in the supplement of paper PMC13380429.

Columns and labels:
[1] = tested on: Vero E6 infected with SARS-CoV-2; assay: morphology score (similarity to uninfected cells); higher = more like uninfected cells; conditions: 24 h
[2] = tested on: Vero E6 infected with SARS-CoV-2; assay: SARS-CoV-2 infection rate relative to infected DMSO; higher = more infection, active = 60 or less; conditions: 24 h

| SMILES | morphology score [1] | SARS-CoV-2 infection rate [2] |
| --- | --- | --- |
| O=C1C2C=Nc3ccccc3C2=NN1c1ccc(Cl)cc1 (stereo not drawn) (10 µM) | -0.264 | 120% (inactive) |
| COC(=O)N/N=C/c1c[n+]([O-])c2ccccc2[n+]1[O-] [carbadox] (10 µM) | 0.227 | 85% (inactive) |
| CC(CCc1ccccc1)NCC(O)c1ccc(O)c(C(N)=O)c1 (stereo not drawn) [labetalol] (10 µM) | -0.119 | 114% (inactive) |
| CC(C)(C)CC(C)(C)c1cc(Cc2cc(C(C)(C)CC(C)(C)C)cc(-n3nc4ccccc4n3)c2O)c(O)c(-n2nc3ccccc3n2)c1 [bisoctrizole] (10 µM) | -0.0457 | 114% (inactive) |
| O=C(/C=C/c1cccc(F)c1)NC1CC1 [cinflumide] (10 µM) | -0.00378 | 110% (inactive) |
| CNCC(=O)O [sarcosine] (10 µM) | 0.0271 | 108% (inactive) |
| O=C(NOCC1CC1)c1ccc(F)c(F)c1Nc1ccc(I)cc1Cl (10 µM) | 0.0812 | 100% (inactive) |
| CC1(N2CCC(n3c([C@@H]4CCCNC4)nc4ccccc43)CC2)CCCCCCC1 (10 µM) | 0.62 | 22% (active) |
| C[C@@H]1CCC[C@H](C)N1NC(=O)c1ccc(Cl)c(S(N)(=O)=O)c1 [clopamide] (10 µM) | -0.0797 | 103% (inactive) |
| Clc1ccc(C(c2ccc(Cl)cc2)C(Cl)(Cl)Cl)cc1 (10 µM) | 0.0848 | 106% (inactive) |
| CC1(C)Cc2c(-c3ccccc3)c(-c3ccc(Cl)cc3)c(CC(=O)O)n2C1 [licofelone] (10 µM) | 0.31 | 105% (inactive) |
| CN1[C@@H]2CC[C@H]1C[C@@H](OC(c1ccccc1)c1ccccc1)C2 [benztropine-mesylate] (10 µM) | 0.481 | 84.5% (inactive) |
| CN[C@@H](C)C(=O)N[C@H](C(=O)N1CCC[C@H]1C(=O)Nc1sc(-c2ncco2)nc1-c1ccccc1)C1CCCCC1 (10 µM) | 0.185 | 102% (inactive) |
| COc1ccc(CCN(C)CCc2ccc(OC)c(OC)c2)cc1OC (10 µM) | 0.0297 | 103% (inactive) |
| COc1c(C)cnc(Cn2cc(C#CCC(C)(C)O)c3c(Cl)nc(N)nc32)c1C (10 µM) | 0.181 | 110% (inactive) |
| Cc1[nH]c2ccccc2c1CCNC(=O)c1cccs1 (10 µM) | 0.142 | 103% (inactive) |
| CC(C(=O)O)c1ccc(C(=O)c2cccs2)cc1 (stereo not drawn) [suprofen] (10 µM) | 0.123 | 108% (inactive) |

| SMILES | morphology score [1] | SARS-CoV-2 infection rate [2] |
| --- | --- | --- |
| CC(C)[C@H]1[C@@H]2CC[C@@H](C2)[C@@H]1N (10 µM) | 0.109 | 82% (inactive) |
| O=P(O)(O)C(Cl)(Cl)P(=O)(O)O [clodronic-acid] (10 µM) | -0.00847 | 92% (inactive) |
| FC(F)(F)c1cccc(-c2noc(-c3cc(-c4ccccc4)c(C(F)(F)F)s3)n2)c1 (10 µM) | -0.0447 | 114% (inactive) |
| NC(=O)c1[nH]cnc1O (10 µM) | -0.0334 | 107% (inactive) |
| NC(=O)c1cnccn1 [pyrazinamide] (10 µM) | 0.0672 | 110% (inactive) |
| O=[N+]([O-])c1ccc2nc(COCc3nc4ccc([N+](=O)[O-])cc4[nH]3)[nH]c2c1 (10 µM) | -0.00439 | 94.5% (inactive) |
| CC(C)Nc1cccnc1N1CCN(C(=O)c2cc3cc(NS(C)(=O)=O)ccc3[nH]2)CC1 [delavirdine] (10 µM) | 0.0195 | 110% (inactive) |
| CS(=O)(=O)n1cc2c(n1)CN([C@H]1CO[C@H](c3cc(F)ccc3F)[C@@H](N)C1)C2 [omarigliptin] (10 µM) | 0.198 | 107% (inactive) |
| C#Cc1cccc(Nc2ncnc3cc(OCCOC)c(OCCOC)cc23)c1 [erlotinib] (10 µM) | -0.159 | 116% (inactive) |
| CCOc1ccccc1-n1c(C(C)N2CCN(C(=O)COc3ccc(Cl)cc3)CC2)nc2ccccc2c1=O (stereo not drawn) [erastin] (0.833333 µM) | -0.0506 | 86% (inactive) |
| Cc1ncc(Cl)cc1NCc1ccc(C(=O)N[C@@H](CC2CCCC2)C(=O)NC2CC2)s1 (10 µM) | 0.0746 | 106% (inactive) |
| Cc1ccc(OCCSc2ncccn2)c(Br)c1 (10 µM) | 0.0756 | 104% (inactive) |
| NC(=O)C[C@H](N)C(=O)O [L-asparagine] (10 µM) | 0.14 | 94% (inactive) |
| CCN(CC)CCCC(C)Nc1c2ccc(Cl)cc2nc2ccc(OC)cc12 (stereo not drawn) [mepacrine] (0.833333 µM) | 0.481 | 55.5% (active) |
| CCc1nc2ccc(Cl)cn2c1C(=O)NCc1ccc(N2CCC(c3ccc(OC(F)(F)F)cc3)CC2)cc1 (10 µM) | 0.0715 | 96% (inactive) |
| CC(C)(C)CC(=O)Nc1c(F)cc(C(=O)/N=c2\sccn2COP(=O)(O)O)cc1F (10 µM) | 0.0762 | 93.5% (inactive) |
| CC(=O)Nc1cccc(-n2c(=O)n(C3CC3)c(=O)c3c(Nc4ccc(I)cc4F)n(C)c(=O)c(C)c32)c1 [trametinib] (0.833333 µM) | 0.263 | 89% (inactive) |
